# “And” between values parts separate entries of the source, which are not always exact repeats. Identical values can stand only once. Inconclusive results are not listed. Entries that show only a call come without a potency. Where a structure was tested more than once in an assay, its records may differ in their call. The source made the active and inactive calls. Calls come from the whole dose curve; as a rule, active = well fitted curve in the direction sought with a large enough effect; inconclusive = small, poorly fitted or top-dose-only effect, or another doubt; inactive = no such curve, though single readings can be large; an effect the other way counts as inactive or inconclusive. Where a SMILES comes first, the peptide text is derived from it.
# Tests used:
# [1] = molecular target: Cytochrome P450 3A7 (Homo sapiens) (UniProt P24462); assay: Cytochrome P450 family 3 subfamily A member 7 (CYP3A7) small molecule antagonists: luciferase biochemical qHTS assay (AID 1963596); note: nearly all actives have a fitted effect of over 40% in size
# Sequence of Cytochrome P450 3A7 (Homo sapiens) (P24462 whole entry, looked up): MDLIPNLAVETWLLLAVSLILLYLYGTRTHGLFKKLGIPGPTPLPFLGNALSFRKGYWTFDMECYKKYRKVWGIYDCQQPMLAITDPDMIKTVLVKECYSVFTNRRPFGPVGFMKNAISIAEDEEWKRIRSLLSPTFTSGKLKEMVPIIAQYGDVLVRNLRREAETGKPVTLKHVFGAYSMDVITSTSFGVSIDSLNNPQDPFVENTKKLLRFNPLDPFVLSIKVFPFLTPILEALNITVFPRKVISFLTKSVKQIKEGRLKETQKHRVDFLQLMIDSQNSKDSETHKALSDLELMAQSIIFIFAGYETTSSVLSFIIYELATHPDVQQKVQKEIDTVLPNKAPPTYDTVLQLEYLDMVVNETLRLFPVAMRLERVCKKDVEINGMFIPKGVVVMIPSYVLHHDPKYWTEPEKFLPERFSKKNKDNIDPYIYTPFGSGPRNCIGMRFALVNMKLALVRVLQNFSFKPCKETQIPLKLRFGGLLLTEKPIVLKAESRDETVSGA
# Method in brief: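 In this luminescent screen, enzyme and proluciferin substrate meet test compound for 10 min before NADPH regeneration solution drives a 1 h room-temperature reaction; detection reagent halts turnover and luminescence is read 20 min later.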
# [2] = Viability qHTS for spleen associated tyrosine kinase inhibitor (SYKi) naive MV4-11 cells (AID 1963823); note: nearly all actives have a fitted effect of over 40% in size; note: potency is the fitted concentration of half-maximal effect
# Method in brief: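 Cells: MV4-11, SYK inhibitor naive, 500 per well. Treatment: library compounds, 72 hr, 37 C, 5% CO2. Read-out: CellTiter-Glo luminescence after 10 min RT.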
# [3] = Viability qHTS for spleen associated tyrosine kinase inhibitor (SYKi) drug resistant MV4-11 cells (AID 1963824); note: nearly all actives have a fitted effect of over 35% in size; note: potency is the fitted concentration of half-maximal effect
# Method in brief: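 SYK inhibitor-resistant MV4-11 AML cells, 500 per well, added to predispensed compounds and incubated 72 hr at 37 C, 5% CO2. Viability measured by CellTiter-Glo luminescence after 10 min at room temperature.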
# [4] = Cellular viability qHTS for adrenocortical cancer (ACC) cell line SW-13 (AID 1963989); conditions: SW-13 ACC cells viability, CellTiter-Glo, 48 h; activity (max response): stronger effect = lower value; note: nearly all actives have a fitted effect of over 65% in size; note: potency is the fitted concentration of half-maximal effect;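 for activity (max response): cells grown in serum-free medium with ITS supplement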
# Method in brief: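 Compound titrations (up to 46 uM final, in DMSO) were applied to SW-13 cells for 48 h at 37C/5% CO2. Reading used CellTiter-Glo after 20 min at room temperature; fitted curves yielded IC50 and efficacy.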
# [5] = Cellular viability qHTS for adrenocortical cancer (ACC) cell line NCI-H295R (AID 1963990); note: nearly all actives have a fitted effect of over 60% in size; note: potency is the fitted concentration of half-maximal effect
# Method in brief: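 Readout: CellTiter-Glo luminescence, 20 min RT. Exposure: 48 h, 37C/5% CO2. Cells: NCI-H295R, ITS-DMEM serum-free. Range: up to 46 uM. Analysis: 4PL fit, IC50 plus efficacy.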
SMILES,Potency [1],Potency [2],Potency [3],Potency [4],Potency [5],activity (max response) [4],"activity change, negative = inhibition [1]",viability (% of control) [2],"viability, % of control [3]","activity change, negative = viability loss [5]"
COc1cc(N2CCC(N3CCN(C)CC3)CC2)ccc1Nc1ncnc(Nc2ccccc2S(=O)(=O)C(C)C)n1,inactive,1.16 µM (active) and 1.32 µM (active),2.06 µM (active) and 2.63 µM (active),11.2 µM (active),8.91 µM (active),,,,,
COCCc1ccccn1,inactive,75 nM (active),inactive,,inactive,-6% (inactive),,,,
CCN1CCN(C(=O)N[C@@H](C(=O)N[C@@H]2C(=O)N3[C@@H]2SC(C)(C)[C@H]3C(=O)O)c2ccccc2)C(=O)C1=O,inactive,inactive,inactive,,inactive,12.1% (inactive),,,,
CN1CCN(C2CCN(C(=O)Nc3cc(Oc4ccc(NC(=O)C5(C(=O)Nc6ccc(F)cc6)CC5)c(F)c4)ccn3)CC2)CC1,inactive,65.1 nM (active) and 93.4 nM (active),116 nM (active) and 132 nM (active),28.2 µM (active),25.1 µM (active),,,,,
NS(=O)(=O)c1ccc(C(=O)O)cc1,inactive,inactive,inactive,,inactive,11.4% (inactive),,,,
COc1ccc(CCC(C)=O)cc1,inactive,inactive,inactive,,inactive,-3.66% (inactive),,,,
NC(=Nc1ccccc1)Nc1ccccc1,inactive,38.6 µM (active) and inactive,34.4 µM (active),,inactive,-1.07% (inactive),,,,
O=C(O)CCCCCCCC(=O)O,inactive,inactive,inactive,,inactive,10.6% (inactive),,,,
CN(C)CC[C@@H](c1ccc(Cl)cc1)c1ccccn1,inactive,inactive,inactive,,inactive,7.75% (inactive),,,,
C[N+]1(C)CCCC(OC(=O)C(O)(c2ccccc2)c2ccccc2)C1 (stereo not given),inactive,inactive,inactive,,inactive,-0.325% (inactive),,,,
C=C1[C@H](CO)[C@@H](O)C[C@@H]1n1cnc2c(=O)[nH]c(N)nc21,inactive,inactive and 16.4 µM (active),inactive,,inactive,-5.41% (inactive),,,,
O=C(O)Cc1csc(-c2ccc(Cl)cc2)n1,inactive,inactive,inactive,,inactive,-3.04% (inactive),,,,
CN(N=O)C(=O)N[C@@H]1[C@@H](O)[C@H](O)[C@@H](CO)O[C@@H]1O,inactive,inactive,inactive,,inactive,0.228% (inactive) and 12.5% (inactive),,,,
CC(C)CCCC(C)NCCC(C)C (stereo not given),inactive,inactive,inactive,,inactive,-7.26% (inactive),,,,
CCN1CCN(C(=O)N[C@@H](C(=O)N[C@@H]2C(=O)N3C(C(=O)O)=C(CSc4nnnn4C)CS[C@H]23)c2ccc(O)cc2)C(=O)C1=O,inactive,inactive,inactive,,inactive,5.63% (inactive) and -4.45% (inactive),,,,
NC(=O)C1(N2CCCCC2)CCN(CCCC(=O)c2ccc(F)cc2)CC1,inactive,inactive,inactive,,inactive,1.85% (inactive),,,,
O=C1NC(c2ccccc2)(c2ccccc2)C(=O)N1COP(=O)(O)O,inactive,inactive,inactive,,inactive,10.4% (inactive),,,,
CN1C(=O)CC(C)(c2ccccc2)C1=O (stereo not given),inactive,inactive,inactive,,inactive,-10.7% (inactive),,,,
COc1ccc(C2C(=O)c3ccccc3C2=O)cc1,inactive,inactive,inactive,,inactive,8.16% (inactive),,,,
CC(=O)Nc1ccccc1,inactive,inactive,inactive,,inactive,-1.24% (inactive),,,,

SMILES,Potency [1],Potency [2],Potency [3],Potency [4],Potency [5],activity (max response) [4],"activity change, negative = inhibition [1]",viability (% of control) [2],"viability, % of control [3]","activity change, negative = viability loss [5]"
CCC1(c2ccccc2)C(=O)NCNC1=O,inactive,inactive,inactive,,inactive,8.13% (inactive) and -10.5% (inactive),,,,
CNC(=O)CN(CCN(CCN(CC(=O)[O-])CC(=O)NC)CC(=O)[O-])CC(=O)[O-].O.[Gd+3],inactive,inactive,inactive,,inactive,-4.04% (inactive),,,,
CC(=O)N(CC(O)CN(C(C)=O)c1c(I)c(C(=O)NCC(O)CO)c(I)c(C(=O)NCC(O)CO)c1I)c1c(I)c(C(=O)NCC(O)CO)c(I)c(C(=O)NCC(O)CO)c1I (stereo not given),inactive,inactive,inactive,,inactive,14.1% (inactive),,,,
O=C1CC[C@@H](C(=O)O)N1,inactive,1.5 nM (active),inactive,,inactive,-6.66% (inactive),,,,
C[C@H](O)C(=O)Nc1c(I)c(C(=O)NC(CO)CO)c(I)c(C(=O)NC(CO)CO)c1I,inactive,inactive,inactive,,inactive,10.3% (inactive),,,,
CCCCOCCOC(=O)c1cccnc1,inactive,inactive,inactive,,inactive,-1.25% (inactive),,,,
CCCCCCCCCCCCCCCCCCO,inactive,inactive,inactive,,inactive,-0.0263% (inactive),,,,
CCC(=O)Nc1ccc(O)cc1,inactive,inactive,inactive,,inactive,0.747% (inactive),,,,
CN(C)c1ccc(O)c2c1C[C@H]1C[C@H]3[C@H](N(C)C)C(=O)C(C(N)=O)=C(O)[C@@]3(O)C(=O)C1=C2O,inactive,20900 nM (active),20.9 µM (active),,inactive,-4.3% (inactive) and 1.01% (inactive),,,,
NC1CCN(c2nc3c(cc2F)c(=O)c(C(=O)O)cn3-c2ccc(F)cc2F)C1 (stereo not given),inactive,inactive,inactive,,inactive,-6.92% (inactive),,,,
CCOC(=O)CN1CCCC1=O,inactive,inactive,inactive,,inactive,4.08% (inactive),,,,
CC(N=C(NC#N)Nc1ccncc1)C(C)(C)C (stereo not given),inactive,inactive,inactive,,inactive,1.19% (inactive),,,,
CC(=O)N[C@@H](CO)C(=O)N[C@@H](CC(=O)O)C(=O)N[C@@H](CCCCN)C(=O)N1CCC[C@H]1C(=O)O (Ac-SDKP-OH),inactive,inactive,inactive,,inactive,0.638% (inactive),,,,
O=c1[nH]c2ccccc2c(=O)n1CCCl,inactive,inactive,inactive,,inactive,10.7% (inactive),,,,
CC(=O)NC(=O)c1ccccc1O,inactive,inactive,inactive,,inactive,-23.9% (inactive),,,,
C[N+](C)(C)CC(O)CC(=O)[O-] (stereo not given),inactive,inactive,inactive,,inactive,-6.62% (inactive),,,,
CN1CCN(C(=O)C2CCCCC2)CC1,inactive,inactive,inactive,,inactive,7.59% (inactive),,,,
Cc1ccc(C(=O)c2ccc(CC(=O)O)n2C)cc1,inactive,inactive,inactive,,inactive,4.18% (inactive),,,,
Cn1c(=O)c2c(ncn2C)n(C)c1=O,inactive,inactive,inactive,,inactive,-5.31% (inactive) and -10.5% (inactive),,,,
O=C(O)Cc1sc(-c2ccccc2)nc1-c1ccc(Cl)cc1,inactive,inactive,inactive,,inactive,0.388% (inactive),,,,

SMILES,Potency [1],Potency [2],Potency [3],Potency [4],Potency [5],activity (max response) [4],"activity change, negative = inhibition [1]",viability (% of control) [2],"viability, % of control [3]","activity change, negative = viability loss [5]"
CC(C(=O)O)c1ccc2c(c1)Cc1cccnc1O2 (stereo not given),inactive,inactive,inactive,,inactive,-0.725% (inactive),,,,
Cc1cc(NS(=O)(=O)c2ccc(N)cc2)nc(C)n1,inactive,inactive,inactive,,inactive,9.61% (inactive),,,,
CN(C)CC[C@@H](c1ccc(Br)cc1)c1ccccn1,inactive,inactive,inactive,,inactive,2.25% (inactive),,,,
NC(=O)N1c2ccccc2C=Cc2ccccc21,inactive,inactive,inactive,,inactive,8.83% (inactive),,,,
O=C(/C=C/c1ccc(O)c(O)c1)O[C@@H]1C[C@@](OC(=O)/C=C/c2ccc(O)c(O)c2)(C(=O)O)C[C@@H](O)[C@@H]1O,inactive,inactive,inactive,,inactive,4.38% (inactive),,,,
CC(O)CN(CCN(CC(C)O)CC(C)O)CC(C)O (stereo not given),inactive,inactive,inactive,,inactive,5.94% (inactive),,,,
CC(=O)N[C@@H](CS)C(=O)O,inactive,inactive,inactive,,inactive,15.1% (inactive),,,,
COc1ccc(O)cc1,inactive,inactive,inactive,,inactive,-1.22% (inactive),,,,
O=C(O)CN(CCOCCOCCN(CC(=O)O)CC(=O)O)CC(=O)O,,,,,,-1% (inactive),3.38% [at 0.91 µM] (inactive),65.2% [at 0.588 µM] (inactive),96.9% [at 0.588 µM] (inactive),-8.55% [at 0.587 µM] (inactive)
COc1ccc(/C(C)=C/C(=O)O)c(OC)c1,inactive,inactive,inactive,,inactive,9.2% (inactive),,,,
CCN1CCC[C@H]1CNC(=O)c1cc(S(N)(=O)=O)ccc1OC,inactive,inactive,inactive,,inactive,6.63% (inactive),,,,
Cc1cccc(C)c1OCC(C)N (stereo not given),inactive,inactive,inactive,,inactive,2.1% (inactive),,,,
NS(=O)(=O)c1ccc(NC(=O)CCC(=O)O)cc1,inactive,inactive,inactive,,inactive,4.28% (inactive),,,,
[O-][n+]1cccc(CO)c1,inactive,inactive,inactive,,inactive,9.62% (inactive),,,,
O=C(O)CCCCC(=O)O,inactive,inactive,inactive,,inactive,10.5% (inactive),,,,
CC(=O)OC[C@H]1O[C@@H](n2ncc(=O)[nH]c2=O)[C@H](OC(C)=O)[C@@H]1OC(C)=O,inactive,inactive,inactive,,inactive,-6.84% (inactive),,,,
Clc1ccc2nsnc2c1NC1=NCCN1,inactive,inactive,inactive,,inactive,-2.56% (inactive) and -8.39% (inactive),,,,
Cc1ncc(COP(=O)(O)O)c(C=O)c1O,inactive,inactive,inactive,,inactive,7.84% (inactive),,,,
